These results are taken from PubChem BioAssay (NCI).

Some test systems named below: SR leukemia; RPMI-8226 leukemia; OVCAR-8 ovarian; OVCAR-5 ovarian; OVCAR-4 ovarian; SK-OV-3 ovarian; IGROV1 ovarian; OVCAR-3 ovarian; HS 578T breast; NCI/ADR-RES ovarian; T-47D breast; BT-549 breast; MDA-MB-435 melanoma; SW-620 colon; MCF7 breast; HCT-116 colon; KM12 colon; HCC-2998 colon.
Test in all cases: NCI-60 one-dose screen, 48 h (100 = growth as untreated, 0 = no growth, -100 = all killed)
What all share (details): 10 µM unless noted

This is part of a sample that, as a whole, favours compounds with a hit. Of some 83,000 tested, about 20% had one in any assay.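 Activity criterion: percent growth below 10, measured after cells in 96-well plates were exposed to a single compound concentration for 48 hours.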 Unmarked numbers belong to inactive results. Activity calls are given as the source filed them.

As to `CNC(=O)c1cc(-c2ccc(NS(=O)(=O)c3ccc(C)cc3)cc2)nc2cccnc12`, the growth was 113% with SR leukemia; 110% in the test with RPMI-8226 leukemia; 99.5% in the test on OVCAR-8 ovarian; 117% with OVCAR-5 ovarian; 99.5% in the test with OVCAR-4 ovarian; 107% in the test on SK-OV-3 ovarian. Also, the growth in the test with IGROV1 ovarian was 97.4%; with OVCAR-3 ovarian, 111%; with HS 578T breast, 104%; in the test on NCI/ADR-RES ovarian, 100%; in the test with T-47D breast, 98%; in the test with BT-549 breast, 110%. Besides, the growth is 109% in the test on MDA-MB-435 melanoma; 107% with SW-620 colon; 72.9% in the test on MCF7 breast; 111% in the test on HCT-116 colon; 101% with KM12 colon.
In the case of `NC(N)=Nc1ccc(Oc2cccc(NC(N)=Nc3ccc(Cl)c(C(F)(F)F)c3)c2)cn1`, the growth with SR leukemia was -16.4% (active); in the test with RPMI-8226 leukemia, 27.9%; with OVCAR-8 ovarian, 53.5%; with OVCAR-5 ovarian it was 41.8%; with OVCAR-4 ovarian, 52.7%; in the test with SK-OV-3 ovarian, 48.3%. The growth in the test on IGROV1 ovarian was -19.7% (active); in the test with OVCAR-3 ovarian, 3.55% (active); in the test on HS 578T breast, 33.2%; with NCI/ADR-RES ovarian, 95.4%; in the test on T-47D breast, 32.9%; in the test on BT-549 breast, 60.4%. Also, the growth in the test on MDA-MB-435 melanoma was 46.4%; with SW-620 colon, 38.5%; with MCF7 breast it was 20.2%; in the test on HCT-116 colon it was 15.8%; with KM12 colon, 24.7%.
As to `Cn1cc(-c2nc(N)nnc2-c2c[nH]c3ccccc23)c2cc(Br)ccc21`, the growth was 26.7% in the test with SR leukemia; 12.9% in the test with RPMI-8226 leukemia; 33% with OVCAR-8 ovarian; 55.1% in the test on OVCAR-5 ovarian; 74.1% in the test on OVCAR-4 ovarian; 29.7% in the test with SK-OV-3 ovarian. The growth with IGROV1 ovarian was 30.5%; with OVCAR-3 ovarian it was 16.9%; in the test on HS 578T breast, 2.13% (active); with NCI/ADR-RES ovarian, 20.2%; in the test on T-47D breast, 31.2%; with BT-549 breast it was 32.9%. Moreover, the growth was -37.6% (active) in the test on MDA-MB-435 melanoma; 18.2% in the test with SW-620 colon; 18.1% in the test with MCF7 breast; 20.3% in the test with HCT-116 colon; 18.1% in the test with KM12 colon.
Turning to `COc1cc(OC)c(/C=C/S(=O)(=O)Cc2ccc(OC)c(NC(=O)CCC(=O)NO)c2)c(OC)c1`, the growth in the test on SR leukemia was 14.2%; in the test with RPMI-8226 leukemia, 16.9%; with OVCAR-8 ovarian, 17.2%; in the test on OVCAR-5 ovarian, 33.9%; in the test on OVCAR-4 ovarian, 45.3%; in the test with SK-OV-3 ovarian, 32.6%. For the same molecule, the growth with IGROV1 ovarian was 13.4%; in the test with OVCAR-3 ovarian it was 6.69% (active); in the test with HS 578T breast, 16.2%; in the test on NCI/ADR-RES ovarian, 10.2%; in the test with T-47D breast, 86.4%; in the test on BT-549 breast it was 14.5%. In addition, the growth is -2.23% (active) in the test on MDA-MB-435 melanoma; 21.7% in the test with SW-620 colon; 11.9% with MCF7 breast; 3.5% (active) with HCT-116 colon; 10.3% with HCC-2998 colon; 7.24% (active) with KM12 colon.
Take `COc1cc(-c2nc(SCCC(C)C)nc(NNC(=O)c3ccncc3)c2C#N)cc(OC)c1OC`: the growth was 105% in the test with SR leukemia; 100% in the test on RPMI-8226 leukemia; 70% in the test with OVCAR-8 ovarian; 61% in the test with OVCAR-5 ovarian; 90.6% in the test with OVCAR-4 ovarian; 31.9% with SK-OV-3 ovarian. The growth was 2.47% (active) with IGROV1 ovarian; 73.5% with OVCAR-3 ovarian; 8.27% (active) with HS 578T breast; 74.1% in the test on NCI/ADR-RES ovarian; 43% in the test on T-47D breast; 104% in the test on BT-549 breast. The growth in the test on MDA-MB-435 melanoma was 90.1%; in the test on SW-620 colon it was 110%; with MCF7 breast, 74.7%; in the test with HCT-116 colon, 84.5%; in the test with KM12 colon, 86.5%.
With `CCOC(=O)c1c(NC(=O)c2ccccc2C(F)(F)F)sc2c1CCC(=O)C2`, the growth with SR leukemia is 24.2%; in the test with RPMI-8226 leukemia, -6.12% (active); with OVCAR-8 ovarian, 37.9%; in the test on OVCAR-5 ovarian it was 21%; with OVCAR-4 ovarian it was 16.7%; in the test with SK-OV-3 ovarian it was 99.7%. Also, the growth in the test on IGROV1 ovarian is 29%; in the test on OVCAR-3 ovarian it was 12.4%; in the test on HS 578T breast, 36.3%; in the test with NCI/ADR-RES ovarian it was 10.7%; in the test with T-47D breast, 15%; with BT-549 breast it was 11.1%. Besides, the growth is 72.6% with MDA-MB-435 melanoma; 14.9% in the test with SW-620 colon; 78.5% in the test with MCF7 breast; 11% in the test with HCT-116 colon; 65.2% in the test on HCC-2998 colon; 7.7% (active) in the test with KM12 colon.
Turning to `Cn1cc(-c2nc(N)nnc2-c2c[nH]c3ccc(Br)cc23)c2cc(Br)ccc21`, the growth with SR leukemia is 20.4%; in the test with RPMI-8226 leukemia, 31.1%; in the test with OVCAR-8 ovarian it was 57.8%; in the test with OVCAR-5 ovarian it was 79.9%; in the test with OVCAR-4 ovarian it was 110%; in the test on SK-OV-3 ovarian it was 72.4%. For the same molecule, the growth is 43.7% with IGROV1 ovarian; 26.8% in the test with OVCAR-3 ovarian; 76.7% in the test on HS 578T breast; 46.5% in the test with NCI/ADR-RES ovarian; 32.2% in the test with T-47D breast; 48.8% in the test with BT-549 breast. In addition, the growth in the test with MDA-MB-435 melanoma is 11.6%; in the test with SW-620 colon, 29.2%; in the test on MCF7 breast, 30.6%; in the test with HCT-116 colon, 17.6%; in the test on HCC-2998 colon, 81.9%; with KM12 colon, 27.6%.
Turning to `CCN(CC)c1ccc2c(c1)Oc1nc(N)c(C#N)c(N)c1C2Sc1ccc(F)cc1` (configuration not stated), the growth is -9.13% (active) in the test with SR leukemia; -25.7% (active) with RPMI-8226 leukemia; -31.1% (active) in the test on OVCAR-8 ovarian; -92.5% (active) with OVCAR-5 ovarian; -29.3% (active) in the test with OVCAR-4 ovarian; -7.03% (active) in the test on SK-OV-3 ovarian. Besides, the growth with IGROV1 ovarian is -77.9% (active); in the test on OVCAR-3 ovarian, -69.4% (active); with HS 578T breast, -4.5% (active); in the test with NCI/ADR-RES ovarian, -9.25% (active); in the test with T-47D breast, -35% (active); in the test with BT-549 breast, 56.1%. Besides, the growth in the test on MDA-MB-435 melanoma was -17.5% (active); in the test with SW-620 colon, -80.2% (active); in the test with MCF7 breast, -85.5% (active); with HCT-116 colon, -81.4% (active); in the test on HCC-2998 colon, -90.9% (active); in the test with KM12 colon, -74.1% (active).
On to `O=C(CN1CCN(c2cc(=O)n(-c3ccccc3)c3ccccc23)CC1)Nc1cccc(C(F)(F)F)c1`, for which the growth in the test on SR leukemia was 67.3%; in the test with RPMI-8226 leukemia, 47%; in the test on OVCAR-8 ovarian, 70.6%; with OVCAR-5 ovarian, 91.8%; in the test on OVCAR-4 ovarian, 19.9%; in the test with SK-OV-3 ovarian, 77.3%. Moreover, the growth was 60.7% in the test on IGROV1 ovarian; 69.8% in the test with OVCAR-3 ovarian; 76.3% in the test on HS 578T breast; 64.7% with NCI/ADR-RES ovarian; 19.7% with T-47D breast; 66.6% with BT-549 breast. Moreover, the growth was 61.4% in the test with MDA-MB-435 melanoma; 75% in the test with SW-620 colon; 29.1% in the test with MCF7 breast; 42.6% with HCT-116 colon; 65.1% in the test on KM12 colon.
